{"source": "PubChem BioAssay (Tox21)", "key": {"[1]": {"molecular_target": "Cytochrome P450 2C19 (Homo sapiens) (UniProt P33261)", "sequence (P33261 whole entry, looked up)": "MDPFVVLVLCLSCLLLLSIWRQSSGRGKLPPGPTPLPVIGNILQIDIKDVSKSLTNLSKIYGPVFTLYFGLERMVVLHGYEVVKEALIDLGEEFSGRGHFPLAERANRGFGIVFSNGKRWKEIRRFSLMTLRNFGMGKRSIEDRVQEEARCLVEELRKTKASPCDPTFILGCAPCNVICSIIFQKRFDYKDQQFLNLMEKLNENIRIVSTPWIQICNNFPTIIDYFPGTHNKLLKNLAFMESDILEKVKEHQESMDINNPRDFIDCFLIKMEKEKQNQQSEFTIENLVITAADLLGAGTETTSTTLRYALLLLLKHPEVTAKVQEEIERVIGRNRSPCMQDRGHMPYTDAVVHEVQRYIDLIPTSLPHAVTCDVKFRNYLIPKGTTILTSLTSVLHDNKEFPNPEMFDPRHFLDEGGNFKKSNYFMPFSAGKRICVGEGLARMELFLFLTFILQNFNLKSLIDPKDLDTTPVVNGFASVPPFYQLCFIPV", "experiment": "Cytochrome P450 Family 2 Subfamily C Member 19 (CYP2C19) small molecule antagonists: luciferase reporter qHTS assay (AID 1671197); further: nearly all actives have a fitted effect of over 65% in size; further: potency means the concentration at half of the fitted maximal effect", "how_it_was_run": "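Light output is proportional to CYP2C19 activity: proluciferin substrate is converted to luciferin, then detected by a luciferin detection reagent that also stops the 1 h, 37C NADPH-driven reaction. Ketoconazole serves as positive control.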"}, "[2]": {"molecular_target": "Cytochrome P450 2C9 (Homo sapiens) (UniProt P11712)", "sequence (P11712 whole entry, looked up)": "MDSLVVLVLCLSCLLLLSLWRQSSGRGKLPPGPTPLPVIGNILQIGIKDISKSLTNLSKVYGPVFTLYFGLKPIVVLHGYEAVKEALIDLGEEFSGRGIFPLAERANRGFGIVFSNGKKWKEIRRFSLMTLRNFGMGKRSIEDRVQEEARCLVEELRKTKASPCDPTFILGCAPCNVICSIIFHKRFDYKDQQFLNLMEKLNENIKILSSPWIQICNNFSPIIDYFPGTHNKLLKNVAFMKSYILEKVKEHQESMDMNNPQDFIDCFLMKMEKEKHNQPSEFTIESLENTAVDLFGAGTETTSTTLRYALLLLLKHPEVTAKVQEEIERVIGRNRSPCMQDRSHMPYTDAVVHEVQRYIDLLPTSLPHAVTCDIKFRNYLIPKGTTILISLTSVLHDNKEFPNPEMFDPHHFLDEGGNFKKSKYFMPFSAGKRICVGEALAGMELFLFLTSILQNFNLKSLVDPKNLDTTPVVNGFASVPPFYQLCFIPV", "experiment": "Cytochrome P450 Family 2 Subfamily C Member 9 (CYP2C9) small molecule antagonists: luciferase reporter qHTS assay (AID 1671198); further: nearly all actives have a fitted effect of over 50% in size; further: potency means the concentration at half of the fitted maximal effect", "how_it_was_run": "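P450-Glo proluciferin substrate with CYP2C9 enzyme; 10 min RT preincubation, then NADPH regeneration 1 h at 37C; luciferin detection reagent 20 min RT, luminescence in relative luminescence units.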"}, "[3]": {"molecular_target": "Cytochrome P450 1A2 (Homo sapiens) (UniProt P05177)", "sequence (P05177 whole entry, looked up)": "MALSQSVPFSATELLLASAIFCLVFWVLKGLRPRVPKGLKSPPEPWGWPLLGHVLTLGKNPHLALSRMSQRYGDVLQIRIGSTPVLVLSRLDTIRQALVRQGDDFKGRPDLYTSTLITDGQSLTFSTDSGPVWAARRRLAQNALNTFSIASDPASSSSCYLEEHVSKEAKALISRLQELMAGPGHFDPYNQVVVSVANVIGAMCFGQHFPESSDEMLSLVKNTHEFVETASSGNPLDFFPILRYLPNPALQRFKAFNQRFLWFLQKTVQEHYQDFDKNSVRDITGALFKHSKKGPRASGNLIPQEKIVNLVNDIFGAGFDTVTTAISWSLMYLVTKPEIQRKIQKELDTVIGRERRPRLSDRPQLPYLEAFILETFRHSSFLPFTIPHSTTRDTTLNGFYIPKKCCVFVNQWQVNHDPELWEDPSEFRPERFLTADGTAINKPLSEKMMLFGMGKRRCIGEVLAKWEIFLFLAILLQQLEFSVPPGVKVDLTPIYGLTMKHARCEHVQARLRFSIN", "experiment": "Cytochrome P450 Family 1 Subfamily A Member 2 (CYP1A2) small molecule antagonists: luciferase reporter qHTS assay (AID 1671199); further: nearly all actives have a fitted effect of over 50% in size; further: potency means the concentration at half of the fitted maximal effect", "how_it_was_run": "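P450-Glo CYP1A2 enzyme–proluciferin substrate mix with compound 10 min at room temperature, then NADPH regeneration 1 h at room temperature. Luciferin detection reagent added, luminescence read after 20 min; furafylline positive control.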"}, "[4]": {"molecular_target": "Voltage-gated inwardly rectifying potassium channel KCNH2 (Homo sapiens) (UniProt Q12809)", "sequence (Q12809 whole entry, looked up)": "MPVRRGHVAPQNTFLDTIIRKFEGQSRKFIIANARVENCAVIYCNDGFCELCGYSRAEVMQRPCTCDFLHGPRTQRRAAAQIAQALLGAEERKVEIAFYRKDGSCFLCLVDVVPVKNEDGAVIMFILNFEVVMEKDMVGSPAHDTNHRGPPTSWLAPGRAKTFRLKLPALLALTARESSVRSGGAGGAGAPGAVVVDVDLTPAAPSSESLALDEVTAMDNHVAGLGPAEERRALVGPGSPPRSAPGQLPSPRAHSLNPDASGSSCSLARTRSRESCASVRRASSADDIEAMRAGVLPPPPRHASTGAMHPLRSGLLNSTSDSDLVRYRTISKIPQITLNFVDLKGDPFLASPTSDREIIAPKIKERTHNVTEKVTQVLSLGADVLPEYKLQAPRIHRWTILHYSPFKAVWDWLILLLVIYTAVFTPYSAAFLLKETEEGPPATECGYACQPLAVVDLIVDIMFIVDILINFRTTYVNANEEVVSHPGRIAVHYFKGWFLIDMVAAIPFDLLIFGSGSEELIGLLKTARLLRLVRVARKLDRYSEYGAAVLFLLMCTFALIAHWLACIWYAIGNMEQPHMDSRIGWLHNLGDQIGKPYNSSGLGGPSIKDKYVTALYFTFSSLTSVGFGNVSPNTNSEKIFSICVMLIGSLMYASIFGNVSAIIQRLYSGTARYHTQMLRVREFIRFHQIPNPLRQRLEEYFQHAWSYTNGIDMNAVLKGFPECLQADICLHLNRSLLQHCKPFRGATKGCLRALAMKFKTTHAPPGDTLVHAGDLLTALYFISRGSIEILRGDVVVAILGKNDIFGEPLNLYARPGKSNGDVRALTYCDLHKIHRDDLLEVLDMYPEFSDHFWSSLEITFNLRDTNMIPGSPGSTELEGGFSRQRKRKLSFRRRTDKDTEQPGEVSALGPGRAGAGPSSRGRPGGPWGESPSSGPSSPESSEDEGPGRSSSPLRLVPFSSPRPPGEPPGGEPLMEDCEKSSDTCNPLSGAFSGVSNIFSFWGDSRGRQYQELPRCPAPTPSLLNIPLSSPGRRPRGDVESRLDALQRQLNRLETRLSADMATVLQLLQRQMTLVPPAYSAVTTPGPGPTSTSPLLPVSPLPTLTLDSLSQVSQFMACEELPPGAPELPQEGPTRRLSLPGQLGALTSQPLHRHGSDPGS", "experiment": "Human Ether-a-go-go-Related Gene (hERG) channel small molecule antagonists: fluorescence cell-based qHTS assay (AID 1671200);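 further: hERG-expressing U2OS cells given a thallium stimulus after FluxOR II dye loading; series mostly up to about 77 µM; nearly all actives have a fitted effect of over 50% in size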", "how_it_was_run": "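Fluorescence at 540 nm emission (480 nm excitation) was recorded kinetically for 2 min at 1-second intervals once the thallium-containing stimulus reached cells previously loaded with FluxOR II dye.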"}, "[5]": {"molecular_target": "Cytochrome P450 3A4 (Homo sapiens) (UniProt P08684)", "sequence (P08684 whole entry, looked up)": "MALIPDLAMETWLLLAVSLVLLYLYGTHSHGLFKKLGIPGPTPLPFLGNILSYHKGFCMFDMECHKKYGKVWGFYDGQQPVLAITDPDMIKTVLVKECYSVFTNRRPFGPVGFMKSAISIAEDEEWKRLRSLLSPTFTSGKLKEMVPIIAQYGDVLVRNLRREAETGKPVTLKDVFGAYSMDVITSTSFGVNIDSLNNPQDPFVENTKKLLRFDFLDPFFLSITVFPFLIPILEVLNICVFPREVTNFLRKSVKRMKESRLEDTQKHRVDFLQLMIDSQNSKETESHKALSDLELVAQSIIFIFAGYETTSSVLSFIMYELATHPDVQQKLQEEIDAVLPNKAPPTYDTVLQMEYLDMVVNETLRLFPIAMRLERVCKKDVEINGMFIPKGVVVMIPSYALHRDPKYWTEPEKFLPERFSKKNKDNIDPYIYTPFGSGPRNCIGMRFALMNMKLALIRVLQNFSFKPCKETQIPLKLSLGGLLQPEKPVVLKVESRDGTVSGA", "experiment": "Cytochrome P450 Family 3 Subfamily A Member 4 (CYP3A4) small molecule antagonists: luciferase reporter qHTS assay (AID 1671201); further: nearly all actives have a fitted effect of over 50% in size; further: potency means the concentration at half of the fitted maximal effect", "how_it_was_run": "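qHTS, 1536-well. CYP3A4 + proluciferin substrate, cpd 10 min RT → NADPH regen 1 h RT → detection reagent 20 min → luminescence (RLU). Ketoconazole positive control.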"}}, "note": "Several values for one entry are separate records, joined by “and”; a condition that tells them apart may be missing. Equal values may be shown once. Inconclusive results are not listed. Entries that show only a call come without a potency. Some compounds were tested as several samples or in several runs, with calls that do not always agree. Activity calls are given as the source filed them. The call rests on the fitted dose curve; in most records, active means well fitted curve in the direction sought with a large enough effect in the repeat runs; inconclusive means weak or mixed curves; inactive means no such curve, though single readings can be large; an effect the other way counts as inactive or inconclusive."}
{"smiles": "Brc1nc2ccccc2s1", "values": [{"measurement": "Potency", "setting": "[1]", "value": "35.5 µM (active) and inactive"}, {"measurement": "Potency", "setting": "[2]", "value": "inactive"}, {"measurement": "Potency", "setting": "[3]", "value": "31.6 µM (active) and 14.2 µM (active)"}, {"measurement": "Potency", "setting": "[4]", "value": "inactive"}, {"measurement": "Potency", "setting": "[5]", "value": "inactive"}]}
{"smiles": "CC(=O)Oc1ccc(C(c2ccc(OC(C)=O)cc2)c2ccccn2)cc1", "values": [{"measurement": "Potency", "setting": "[1]", "value": "7.92 µM (active) and 24.5 µM (active)"}, {"measurement": "Potency", "setting": "[2]", "value": "7.06 µM (active) and 12.3 µM (active)"}, {"measurement": "Potency", "setting": "[3]", "value": "inactive"}, {"measurement": "Potency", "setting": "[4]", "value": "inactive"}, {"measurement": "Potency", "setting": "[5]", "value": "inactive"}]}
{"smiles": "Nc1cc(Cl)c(N)c(Cl)c1", "values": [{"measurement": "Potency", "setting": "[1]", "value": "8.86 µM (active) and 71 µM (active)"}, {"measurement": "Potency", "setting": "[2]", "value": "15.8 µM (active) and 39.9 µM (active)"}, {"measurement": "Potency", "setting": "[3]", "value": "15.8 µM (active) and 35.6 µM (active)"}, {"measurement": "Potency", "setting": "[4]", "value": "inactive"}, {"measurement": "Potency", "setting": "[5]", "value": "3.14 µM (active) and 17.8 µM (active)"}]}
{"smiles": "FC(F)(F)C(Cl)Br", "note": "(stereo unspecified)", "values": [{"measurement": "Potency", "setting": "[1]", "value": "inactive"}, {"measurement": "Potency", "setting": "[2]", "value": "inactive"}, {"measurement": "Potency", "setting": "[3]", "value": "inactive"}, {"measurement": "Potency", "setting": "[4]", "value": "inactive"}, {"measurement": "Potency", "setting": "[5]", "value": "inactive"}]}
{"smiles": "COc1ccc2nc(N)sc2c1", "values": [{"measurement": "Potency", "setting": "[1]", "value": "39.9 µM (active) and 71 µM (active)"}, {"measurement": "Potency", "setting": "[2]", "value": "39.9 µM (active)"}, {"measurement": "Potency", "setting": "[3]", "value": "22.5 µM (active) and 31.7 µM (active)"}, {"measurement": "Potency", "setting": "[4]", "value": "inactive"}]}
{"smiles": "CC(=O)[C@@]1(O)CC[C@H]2[C@@H]3C[C@H](C)C4=CC(=O)C=C[C@]4(C)[C@@]3(F)[C@@H](O)C[C@@]21C", "values": [{"measurement": "Potency", "setting": "[1]", "value": "inactive"}, {"measurement": "Potency", "setting": "[2]", "value": "10 µM (active) and 6.92 µM (active)"}, {"measurement": "Potency", "setting": "[3]", "value": "inactive"}]}
{"smiles": "CC1(C)OC(=O)NC1=O", "values": [{"measurement": "Potency", "setting": "[1]", "value": "inactive"}, {"measurement": "Potency", "setting": "[2]", "value": "inactive"}, {"measurement": "Potency", "setting": "[3]", "value": "inactive"}, {"measurement": "Potency", "setting": "[4]", "value": "inactive"}]}
{"smiles": "CC(=O)O[C@]1(C(C)=O)CC[C@H]2[C@@H]3C=C(Cl)C4=CC(=O)CC[C@]4(C)[C@H]3CC[C@@]21C", "values": [{"measurement": "Potency", "setting": "[1]", "value": "12.6 µM (active) and 4.36 µM (active)"}, {"measurement": "Potency", "setting": "[2]", "value": "20 µM (active) and 15.5 µM (active)"}, {"measurement": "Potency", "setting": "[3]", "value": "inactive"}, {"measurement": "Potency", "setting": "[4]", "value": "inactive"}, {"measurement": "Potency", "setting": "[5]", "value": "inactive"}]}
